For part of these data: Measured potencies and affinities stand elsewhere. Records with an inconclusive call do not appear. Active and inactive are the calls of the source.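 How the source made its calls, unless noted: active means fitted dose curve reaches 40% lysis signal rise at or below the highest valid concentration tested for that sample; inconclusive means flat fit between 30% and 70%, or poor curve fit; inactive means signal falls, stays flat within 30%, or no crossing.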
Legend:
[1] = small molecules captured by biotinylated probe aFSTL3 – biochemical, small-molecule microarray, fluorescence 635/667, stem cell growth factor project, primary screen (AID 1064); conditions: higher = more signal;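 further: measures binding of the biotinylated anti-FSTL3 antibody to printed compounds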
[2] = binders from COS7 lysate, DM2A8 probe, primary screen, torsin A project, cell lysate, small-molecule microarray, fluorescence 635/667 (AID 1065); conditions: higher = more signal, COS7 lysate expressing mutant human TOR1A
[3] = small molecules captured by biotinylated probe aFGF2 – biochemical, small-molecule microarray, fluorescence 635/667, stem cell growth factor project, primary screen (AID 1067); conditions: higher = more signal;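 further: measures binding of biotinylated aFGF2 protein to printed compounds on slides; z-score merges feature fluorescence and signal-to-noise across triplicate slides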
[4] = small molecules captured by biotinylated probe aFGF10 – biochemical, small-molecule microarray, fluorescence 635/667, stem cell growth factor project, primary screen (AID 1071); conditions: higher = more signal;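 further: score merges 667 nm spot intensity and signal to noise from triplicate slides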
[5] = target: Neurogenic locus notch homolog protein 2 (Homo sapiens) (UniProt Q04721); experiment: small molecules binding Notch2 protein – biochemical, small-molecule microarray, 635 nm fluorescence, stem cell growth factors, primary screen (AID 1073); conditions: higher = more signal
Neurogenic locus notch homolog protein 2 (Homo sapiens), sequence (Q04721 whole entry, looked up, canonical isoform): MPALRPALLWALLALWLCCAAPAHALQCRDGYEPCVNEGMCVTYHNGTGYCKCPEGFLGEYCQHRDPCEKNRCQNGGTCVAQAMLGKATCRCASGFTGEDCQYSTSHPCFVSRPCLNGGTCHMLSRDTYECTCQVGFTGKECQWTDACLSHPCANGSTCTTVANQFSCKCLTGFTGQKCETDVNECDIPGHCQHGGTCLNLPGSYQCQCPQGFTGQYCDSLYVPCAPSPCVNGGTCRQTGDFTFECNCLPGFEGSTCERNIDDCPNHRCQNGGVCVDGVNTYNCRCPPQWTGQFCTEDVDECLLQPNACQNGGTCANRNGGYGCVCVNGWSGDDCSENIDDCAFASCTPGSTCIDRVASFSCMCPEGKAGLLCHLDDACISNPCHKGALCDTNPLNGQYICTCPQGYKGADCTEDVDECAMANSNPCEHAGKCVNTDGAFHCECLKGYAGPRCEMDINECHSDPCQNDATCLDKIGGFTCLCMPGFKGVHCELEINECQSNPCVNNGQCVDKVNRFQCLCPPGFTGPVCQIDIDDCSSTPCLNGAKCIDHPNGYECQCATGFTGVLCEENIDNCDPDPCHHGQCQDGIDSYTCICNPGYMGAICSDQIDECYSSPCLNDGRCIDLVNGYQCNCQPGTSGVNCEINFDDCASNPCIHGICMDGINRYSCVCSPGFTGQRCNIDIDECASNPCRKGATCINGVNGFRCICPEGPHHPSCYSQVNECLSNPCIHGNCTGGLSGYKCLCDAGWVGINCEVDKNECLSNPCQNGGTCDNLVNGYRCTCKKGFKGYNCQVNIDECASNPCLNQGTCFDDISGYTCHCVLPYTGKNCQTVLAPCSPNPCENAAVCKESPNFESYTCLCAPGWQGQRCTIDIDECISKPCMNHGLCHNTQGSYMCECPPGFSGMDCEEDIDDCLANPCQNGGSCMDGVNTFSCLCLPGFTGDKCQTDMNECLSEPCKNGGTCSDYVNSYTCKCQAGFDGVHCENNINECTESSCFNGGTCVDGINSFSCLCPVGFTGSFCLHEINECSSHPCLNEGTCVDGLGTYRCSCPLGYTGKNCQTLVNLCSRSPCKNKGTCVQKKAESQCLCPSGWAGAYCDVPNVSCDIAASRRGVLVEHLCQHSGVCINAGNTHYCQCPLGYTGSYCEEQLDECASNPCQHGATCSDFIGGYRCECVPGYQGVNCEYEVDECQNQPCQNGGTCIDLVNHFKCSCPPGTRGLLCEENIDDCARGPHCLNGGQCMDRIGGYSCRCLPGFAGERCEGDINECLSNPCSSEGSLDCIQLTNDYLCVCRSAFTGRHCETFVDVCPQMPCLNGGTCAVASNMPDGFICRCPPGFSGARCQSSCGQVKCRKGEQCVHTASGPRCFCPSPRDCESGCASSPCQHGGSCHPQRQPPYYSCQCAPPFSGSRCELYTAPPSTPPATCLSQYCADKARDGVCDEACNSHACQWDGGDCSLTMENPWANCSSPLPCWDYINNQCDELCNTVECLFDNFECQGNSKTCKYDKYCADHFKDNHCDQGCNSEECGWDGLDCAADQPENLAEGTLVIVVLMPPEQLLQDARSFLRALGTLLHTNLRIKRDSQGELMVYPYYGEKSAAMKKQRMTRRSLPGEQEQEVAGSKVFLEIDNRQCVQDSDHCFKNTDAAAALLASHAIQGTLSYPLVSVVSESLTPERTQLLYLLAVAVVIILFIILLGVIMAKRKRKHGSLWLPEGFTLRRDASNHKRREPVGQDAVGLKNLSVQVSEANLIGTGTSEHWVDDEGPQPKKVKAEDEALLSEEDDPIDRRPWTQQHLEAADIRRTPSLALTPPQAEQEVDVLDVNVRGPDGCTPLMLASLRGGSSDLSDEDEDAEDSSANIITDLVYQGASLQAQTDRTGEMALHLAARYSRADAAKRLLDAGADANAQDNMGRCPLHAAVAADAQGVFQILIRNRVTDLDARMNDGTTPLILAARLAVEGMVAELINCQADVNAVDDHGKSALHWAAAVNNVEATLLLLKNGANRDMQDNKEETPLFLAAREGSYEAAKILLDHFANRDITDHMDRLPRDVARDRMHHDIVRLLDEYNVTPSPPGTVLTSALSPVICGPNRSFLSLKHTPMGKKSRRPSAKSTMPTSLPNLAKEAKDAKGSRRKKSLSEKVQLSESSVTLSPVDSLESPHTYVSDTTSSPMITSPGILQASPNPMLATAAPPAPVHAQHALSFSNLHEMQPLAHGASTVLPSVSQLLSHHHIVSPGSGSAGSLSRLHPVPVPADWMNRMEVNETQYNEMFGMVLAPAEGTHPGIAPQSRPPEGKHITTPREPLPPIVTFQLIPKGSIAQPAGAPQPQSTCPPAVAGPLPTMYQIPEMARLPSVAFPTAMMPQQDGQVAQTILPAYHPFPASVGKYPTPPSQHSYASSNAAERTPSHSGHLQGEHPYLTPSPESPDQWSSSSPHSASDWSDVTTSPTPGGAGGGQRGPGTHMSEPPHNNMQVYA

[6] = target: Pro-neuregulin-1, membrane-bound isoform (Homo sapiens) (UniProt Q02297); experiment: small molecules binding neuregulin-1 protein – biochemical, small-molecule microarray, fluorescence 635/667, psychiatric disease protein project, primary screen (AID 1075); conditions: NRG1 binding, 635 nm fluorescence, higher = more signal;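 further: score combines 667 nm spot fluorescence with signal to noise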
Pro-neuregulin-1, membrane-bound isoform (Homo sapiens), sequence (Q02297 whole entry, looked up, the tested form may be a part, canonical isoform): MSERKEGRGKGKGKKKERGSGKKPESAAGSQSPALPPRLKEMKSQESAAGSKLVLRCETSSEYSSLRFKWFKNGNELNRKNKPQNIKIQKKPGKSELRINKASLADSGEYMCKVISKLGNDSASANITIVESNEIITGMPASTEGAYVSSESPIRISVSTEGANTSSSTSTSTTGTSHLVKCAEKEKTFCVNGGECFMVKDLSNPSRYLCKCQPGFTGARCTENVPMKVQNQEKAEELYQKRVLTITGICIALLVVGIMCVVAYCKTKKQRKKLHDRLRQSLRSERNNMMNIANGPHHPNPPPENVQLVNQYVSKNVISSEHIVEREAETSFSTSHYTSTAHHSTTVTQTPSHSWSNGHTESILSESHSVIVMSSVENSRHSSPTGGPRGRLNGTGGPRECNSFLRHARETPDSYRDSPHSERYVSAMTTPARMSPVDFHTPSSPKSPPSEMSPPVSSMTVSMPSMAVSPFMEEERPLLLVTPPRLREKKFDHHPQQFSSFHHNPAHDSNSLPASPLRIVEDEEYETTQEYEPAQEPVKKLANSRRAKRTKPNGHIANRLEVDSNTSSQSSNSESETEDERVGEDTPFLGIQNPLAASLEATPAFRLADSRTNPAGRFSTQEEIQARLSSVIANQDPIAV

[7] = test system: Neuregulin-1 EGF-like domain; experiment: small molecules binding NRG1 EGF domain – biochemical, small-molecule microarray, 635 nm fluorescence, primary screen (AID 1081); conditions: higher = more signal;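 further: binding of the protein to compounds printed on small-molecule microarray slides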
[8] = FRG1 expression reporter modulators in myotubes – cell-based, C2C12 myotubes, firefly/Renilla luciferase, luminescence, FRG1 inhibition for FSHD, primary screen (AID 1084); conditions: FRG1 promoter luciferase, higher = more signal, called active from +8 up or from −8 down
[9] = small molecules captured by biotinylated probe aFST – biochemical, small-molecule microarray, fluorescence 635/667, stem cell growth factor project, primary screen (AID 1086); conditions: higher = more signal;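 further: score merges 667 nm fluorescence with signal-to-noise of each printed compound spot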
[10] = binders of probe aHhip on microarray, primary screen, stem cell growth factor project, biochemical, small-molecule microarray, fluorescence 635/667 (AID 1087); conditions: higher = more signal;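 further: score merges spot fluorescence at 667nm with spot signal to noise ratio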
[11] = test system: PRMT1 (protein arginine N-methyltransferase 1); experiment: small molecules binding arginine methyltransferase PRMT1 – biochemical, small-molecule microarray, 635 nm fluorescence, primary screen (AID 1088); conditions: higher = more signal;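 further: binding of Prmt1 protein to compounds spotted on small-molecule microarray slides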
[12] = growth effects on S. cerevisiae YJM789 – YJM789 clinical isolate, OD600, 24 h, basal, primary screen (AID 1089); conditions: higher = more signal, called active from +8 up or from −8 down;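 further: growth of clinical yeast isolate S. cerevisiae YJM 789 seeded 1000 cells per well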
[13] = S. pombe growth modifiers, basal conditions – strain 972, OD600, 24 h, no modulator, primary screen (AID 1090);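 further: basal condition with compound alone and no growth modifier present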; conditions: S. pombe 972 growth, higher = more signal, called active from +8 up or from −8 down
[14] = budding yeast growth modifiers under rapamycin – strain BY4716, OD600, 96 h, primary screen (AID 1091); conditions: S. cerevisiae BY4716 + rapamycin, higher = more signal, called active from +8 up or from −8 down
[15] = target: Torsin-1A-interacting protein 2 (Homo sapiens) (UniProt Q8NFQ8); experiment: small molecules binding lysate-expressed LULL1 – cell lysate, human LULL1 lysate, 635/667 nm fluorescence, primary screen (AID 1092); conditions: small-molecule microarray, hLULL1 lysate binding, 635 nm fluorescence; higher = more signal;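 further: probe is lysate of COS7 cells overexpressing human LULL1; score merges per-feature 667 nm fluorescence with signal-to-noise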
Torsin-1A-interacting protein 2 (Homo sapiens), sequence (Q8NFQ8 whole entry, looked up): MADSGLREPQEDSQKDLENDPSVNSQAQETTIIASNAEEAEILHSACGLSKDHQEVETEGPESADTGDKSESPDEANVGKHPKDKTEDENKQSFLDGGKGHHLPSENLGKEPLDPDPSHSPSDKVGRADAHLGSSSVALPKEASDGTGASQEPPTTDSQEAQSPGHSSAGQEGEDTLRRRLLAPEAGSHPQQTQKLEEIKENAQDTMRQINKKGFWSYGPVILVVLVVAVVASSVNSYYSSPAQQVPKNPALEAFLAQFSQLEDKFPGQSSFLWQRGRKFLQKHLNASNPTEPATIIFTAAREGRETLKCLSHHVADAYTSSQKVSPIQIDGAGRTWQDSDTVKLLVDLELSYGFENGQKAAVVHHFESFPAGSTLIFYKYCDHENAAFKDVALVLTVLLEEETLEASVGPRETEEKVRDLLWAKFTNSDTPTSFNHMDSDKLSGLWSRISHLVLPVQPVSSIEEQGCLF

[16] = optical density change of DRC41 E. coli – strain DRC41, OD650, 24 h, E. coli filamentation project, primary screen (AID 1093);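 further: MC1000 strain lacking acrAB efflux and sulA so SOS filamentation is blocked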; conditions: E. coli DRC41 growth, higher = more signal, called active from +8 up or from −8 down
[17] = fungal growth arrest, C. neoformans – Alamar Blue, cherry-picks, dose response (AID 686998;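 active means falling signal with fitted half-maximal potency no higher than twice the top valid tested dose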); conditions: Cryptococcus neoformans growth, 24 h; series mostly up to 35 µM
[18] = C. neoformans lysis by adenylate kinase leakage – AK release luminescence, cherry-picks, dose response (AID 687000); conditions: 4 h, 100% = twice the neutral-control signal; series mostly up to 15 µM;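 further: luminescent detection of adenylate kinase leaking from lysed yeast; 0% = median neutral control signal and 100% = double that signal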
[19] = viability loss in HepG2 hepatoma cells – cell-based, cherry-picks, set 2, cytotoxicity control, dose response (AID 687002;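 active means a dose-response fit showing signal loss, with half-maximal concentration no higher than twice the top tested dose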); conditions: ATP luminescence (CellTiter-Glo), 48 h; series mostly up to 26 µM

Row | SMILES | composite z-score [1] | composite z-score [2] | composite z-score [3] | composite z-score [4] | composite z-score [5] | composite z-score [6] | composite z-score [7] | z-score [8] | composite z-score [9] | composite z-score [10] | composite z-score [11] | z-score [12] | z-score [13] | z-score [14] | composite z-score [15] | z-score [16] | outcome [17] | outcome [18] | outcome [19]
1 | O=C1O[C@H](c2ccccc2)[C@H](c2ccccc2)N2[C@H]1[C@@H](C(=O)Nc1nc3ccccc3s1)[C@]1(C(=O)Nc3ccc(C#CCCO)cc31)[C@H]2c1ccccc1OCCO | -0.246 | 1.25 | -0.038 | 0.502 | 1.35 | 1.69 | 1.06 | -1.51 (inactive) | 0.599 | 0.0757 | 1.47 | 0.764 (inactive) | -1.98 (inactive) | 2.62 (inactive) | 2.85 | 2.96 (inactive) |  |  | 
2 | CC(C)[C@@H](C(=O)O)n1cc(-c2ccccn2)nn1 | 0.22 | 0.424 | -0.378 | 0.458 | 0.537 | 0.419 | 0.961 | 0.0328 (inactive) | 0.659 | 0.0274 | 0.575 | 0.0655 (inactive) | -0.477 (inactive) | -0.353 (inactive) | 0.88 | 1.99 (inactive) |  |  | 
3 | COC(=O)C1=CC(CCCO)=CC(C2CC2)N(Cc2cc3c(cc2Br)OCO3)C=C1C(=O)OC (stereo not given) | 1.74 | 2.08 | -0.0656 | -0.435 | 0.728 | 2.22 | 1.3 | -0.0234 (inactive) | 0.796 | -0.0645 | 1.54 | -1.04 (inactive) | -2.22 (inactive) | -1.23 (inactive) | 3 | -0.741 (inactive) |  |  | 
4 | C[C@H]1CN([C@@H](C)CO)C(=O)Cc2cc(NC(=O)CCCCCC(=O)Nc3ccccc3N)ccc2O[C@H]1CN(C)Cc1ccc2c(c1)OCO2 |  |  |  |  |  |  |  |  |  |  |  |  |  |  |  |  | inactive | inactive | inactive
5 | CC(C)C[C@@H]1NC(=O)[C@@H]2C[C@H](C(=O)NCCCCCNC(=O)CS)[C@H](c3cccc(OCCO)c3)N2C1=O | 0.0138 | 1.55 | -0.0332 | 0.355 | 0.947 | 1.35 | 1.29 | 0.152 (inactive) | 0.35 | -0.286 | 1.55 | -1.66 (inactive) | -0.926 (inactive) | -0.565 (inactive) | 2.23 | 2.24 (inactive) |  |  | 
6 | C=C1C=C(Br)C2(OCCCO2)[C@H]2OC12 (stereo not given in full) | -0.199 | 0.249 | -0.128 | 0.325 | -0.175 | -0.188 | -0.221 | 1.04 (inactive) | 0.206 | 0.0274 | -0.83 | -0.23 (inactive) | -0.54 (inactive) | 0.405 (inactive) | -0.38 | 0.294 (inactive) |  |  | 
7 | CCCC[C@@H](O)C1=C(C)C[C@H]2C(=O)N(C)C(=O)[C@H]2[C@H]1CO | -0.275 | -0.305 | -0.12 | 0.469 | 0.109 | 0.11 | -0.0165 | -0.645 (inactive) | -0.176 | -0.318 | 0.54 | -0.219 (inactive) | -1.6 (inactive) | -1.19 (inactive) | 1.31 | 2.68 (inactive) |  |  | 
8 | CCOC(=O)C[C@H]1[C@H](OC(=O)c2ccc(C(=O)c3ccccc3)cc2)[C@@H](NC(=O)Cc2ccc(OC)cc2)c2cc(OCCCO)ccc2N1C(=O)Cc1ccc(OC)cc1 | 0.0476 | 0.346 | 0.007 | 0.35 | 0.903 | 0.752 | 0.668 | -1.22 (inactive) | 0.971 | -0.132 | 1.21 | -0.574 (inactive) | -1.42 (inactive) | -0.914 (inactive) | 1.66 | 1.78 (inactive) |  |  | 
9 | C=C(/C(=C/C[C@H](OC(=O)c1ccncc1)c1cccc(OCCO)c1)c1cc(C(=O)OC)ccc1OC)C(C)C | -0.0743 | 1.66 | -0.113 | 0.382 | 0.191 | -0.389 | 0.73 | -1.23 (inactive) | -0.179 | -0.0631 | 1.26 | 0.195 (inactive) | -0.382 (inactive) | 0.947 (inactive) | 1.23 | 1.22 (inactive) |  |  | 
10 | C=C(COC)C(=O)CC[C@H](OC(=O)c1ccccc1-c1ccccc1C(=O)O)c1ccccc1OCCO | 0.181 | 0.607 | -0.129 | 0.247 | -0.453 | 0.867 | 0.761 | -0.621 (inactive) | -0.0824 | -0.16 | 1.56 | -0.0355 (inactive) | -1.37 (inactive) | -1.08 (inactive) | 1.13 | 1.4 (inactive) |  |  | 
11 | Cc1noc(C)c1NC(=O)Nc1ccc2c(c1)C(=O)N(C)[C@@H]1CC[C@H](CC(=O)N[C@H]3CCN(Cc4ccccc4)C3)O[C@@H]1CO2 |  |  |  |  |  |  |  |  |  |  |  |  |  |  |  |  | inactive | inactive | inactive

From PubChem BioAssay
